Experimental data from PubChem BioAssay (Tox21).
Values without a mark were called inactive. Results filed as inconclusive are left out. Where a call stands in place of a potency, no number is given. Active and inactive are the calls of the source. Unless noted, the call rests on the fitted dose curve; in most records, active means well fitted curve in the direction sought with a large enough effect in the repeat runs; inconclusive means weak or mixed curves; inactive means no such curve, though single readings can be large; an effect the other way counts as inactive or inconclusive.

Legend:
[1] = target: Thyrotropin receptor (Homo sapiens) (UniProt P16473); assay: qHTS assay to identify small molecule antagonists of the thyroid stimulating hormone receptor (TSHR) signaling pathway (AID 1259385; calls by dose curve; further: nearly all actives have a fitted effect of over 20% in size)
Outline: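 TSHR-HEK293 cells were plated and held 18 h at 37C/5% CO2, then given compound plus Ro20-1724 and stimulated with TSH at 1.5 ng/mL final. After 30 min at room temperature, cAMP was detected with cAMP-d2/anti-cAMP-cryptate (1 h) by fluorescence.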

[2] = qHTS assay to identify small molecule agonists of the estrogen receptor alpha (ER-alpha) signaling pathway in the presence of an antagonist - cell viability counter screen (AID 1259386);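 further: series mostly up to about 92 µM; cells exposed to compounds for 22 h at 37 °C before the viability read; nearly all actives have a fitted effect of over 30% in size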
Outline: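 Cell viability in VM7Luc4E2 cells (endogenous full-length ER-alpha) measured by CellTiter-Fluor fluorescence in the same wells as the luciferase screen. Cells pre-cultured 5 days in charcoal-stripped serum, then treated 22 h with compounds at 15 concentrations plus 10.0nM ICI-182,780.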

[3] = target: Progesterone receptor (Homo sapiens) (UniProt P06401); assay: qHTS assay to identify small molecule agonists of the progesterone receptor (PR) signaling pathway (AID 1346784; calls by dose curve; further: nearly all actives have a fitted effect of over 30% in size)
Outline: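 Agonist qHTS: compounds pinned onto 3,000 PR-UAS-bla HEK 293T cells per well in charcoal-stripped serum medium, 16hr at 37C, then beta-lactamase activity measured by LiveBLAzer FRET fluorescence after 2 hours at room temperature.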

[4] = target: Progesterone receptor (Homo sapiens) (UniProt P06401); assay: qHTS assay to identify small molecule antagonists of the progesterone receptor (PR) signaling pathway (AID 1346795; active means well fitted inhibition curve with a large enough effect in the signal ratio in the repeat runs, not every such curve was filed as active; the % refers to the signal ratio; further: potency means the concentration at half of the fitted maximal effect)
Outline: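 Antagonist mode with agonist R5020 at 1 nM final and 16 hr incubation at 37C. Reporter was beta-lactamase driven by UAS in HEK293T (PR-UAS-bla), 2% charcoal-stripped serum; signal from LiveBLAzer FRET substrate, 2 hr at room temperature.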

[5] = qHTS assay to identify small molecule antagonists of the progesterone receptor (PR) signaling pathway - cell viability counter screen (AID 1346798); further: series mostly up to about 92 µM; nearly all actives have a fitted effect of over 50% in size
Outline: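 Cytotoxicity read as CellTiter-Glo luminescence (30 min, room temperature) in the same wells as the beta-lactamase readout. HEK293T PR-UAS-bla cells in charcoal-stripped 2% FBS received compound and R5020, then 16 h at 37C, 5% CO2.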

[6] = qHTS assay to identify small molecule antagonists of the TGF-beta/Smad signaling pathway - cell viability counter screen (AID 1346824); further: nearly all actives have a fitted effect of over 50% in size
Outline: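 SBE-bla HEK 293T cells were plated overnight at 37 C, then given compounds in DMSO plus TGF-beta1 (added as 0.25 ng/mL solution) for 5 hr. After the bla read, CellTiter-Glo was added to the same wells and luminescence read after 30 min at room temperature.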

[7] = qHTS assay to identify small molecule agonists of the TGF-beta/Smad signaling pathway - cell viability counter screen (AID 1346829); further: top concentration of the series differs between compounds; nearly all actives have a fitted effect of over 45% in size
Outline: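 Same-well cytotoxicity: CellTiter-Glo added after the 2 hr room-temperature beta-lactamase substrate step, luminescence measured 30 min later; cells had 5 hr of compound at 37 C.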

[8] = qHTS assay to identify small molecule agonists of the TGF-beta/Smad signaling pathway (AID 1346859; active means well fitted activation curve with a large enough effect in the signal ratio in the repeat runs, not every such curve was filed as active; the % refers to the signal ratio; further: series mostly up to about 77 µM)
Outline: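 Fluorescence (ex 405 nm; em 460 and 530 nm) was read 2 h after LiveBLAzer FRET substrate at RT. The preceding compound treatment of overnight-plated SBE-bla HEK293T cells lasted 5 h at 37 C.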

[9] = target: Thyrotropin-releasing hormone receptor (Homo sapiens) (UniProt P34981); assay: qHTS assay to identify small molecule antagonists of the thyrotropin-releasing hormone receptor (TRHR) signaling pathway (AID 1346877; active means well fitted inhibition curve with a large enough effect in the repeat runs, not every such curve was filed as active; further: series mostly up to about 51 µM)
Outline: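 TRHR-expressing HEK293 cells loaded with calcium dye for 2 h at 37 C; compounds pre-incubated 5 min at room temperature before TRH challenge at 1 nM final. Intracellular calcium fluorescence read kinetically for 3 min; 15 concentrations in triplicate.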

[10] = target: Thyrotropin-releasing hormone receptor (Homo sapiens) (UniProt P34981); assay: qHTS assay to identify small molecule agonists of the thyrotropin-releasing hormone receptor (TRHR) signaling pathway (AID 1346891; calls by dose curve; further: series mostly up to about 58 µM)
Outline: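 Agonist-mode intracellular calcium readout: kinetic fluorescence over 3 min at 1 s intervals after compound addition to TRHR-HEK293 cells (18 h seeded, 2 h dye-loaded at 37 C). Fifteen concentrations, triplicates.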

[11] = Human pregnane X receptor (PXR) small molecule agonists, qHTS cell viability counter screen (AID 1346977); further: nearly all actives have a fitted effect of over 50% in size
Outline: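 Same-well viability read: CellTiter-Fluor added after 23 hr compound exposure, fluorescence measured 1 hr later. Cells were PXR-Luc HepG2 seeded at 2,000/well in 5% charcoal-stripped FBS medium, rested 5 hr before dosing at 37 C.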

[12] = Caspase-3/7 induction in HepG2 cells by small molecules, qHTS assay (AID 1346978); further: nearly all actives have a fitted effect of over 15% in size
Outline: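 Wild-type HepG2 cells (2,000/well) were settled 5 h at 37 C, 5% CO2, then exposed to compounds in DMSO for 17 h. Caspase-3/7 activity was read by luminescence 30 min after adding Caspase-Glo 3/7 reagent at room temperature.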

[13] = Caspase-3/7 induction in CHO-K1 cells by small molecules, qHTS cell viability counter screen (AID 1346979); further: nearly all actives have a fitted effect of over 35% in size
Outline: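 Cytotoxicity counter screen: CellTiter-Fluor added to compound-treated wild-type CHO-K1 cells at 16 h (37C, 5% CO2), fluorescence measured 1 h later; same wells as caspase-3/7 measurement.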

[14] = Caspase-3/7 induction in CHO-K1 cells by small molecules, qHTS assay (AID 1346980); further: nearly all actives have a fitted effect of over 15% in size
Outline: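 Wild-type cells were seeded at 1,500 per well and settled 5 hr at 37 C, 5% CO2, then exposed to DMSO-dissolved compounds for 17 hr. Caspase-Glo 3/7 reagent was added, and luminescence was read after 30min at room temperature.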

[15] = Caspase-3/7 induction in HepG2 cells by small molecules, qHTS cell viability counter screen (AID 1346981); further: series mostly up to about 92 µM; nearly all actives have a fitted effect of over 30% in size
Outline: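 Wild-type HepG2 cells, 2,000/well, settled 5 hr at 37 C, 5% CO2 before compound addition. Viability read by CellTiter-Fluor fluorescence, reagent added after 16 hr compound exposure, then 1 hr at 37C, in the same wells as the caspase read.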

[16] = target: Nuclear receptor subfamily 1 group I member 2 (Rattus norvegicus) (UniProt Q9R1A7); assay: Rat pregnane X receptor (rPXR) activation by small molecules, qHTS assay (AID 1346983); settings: rPXR luciferase reporter cells, One-Glo luminescence, 24 h; stronger effect = higher value; further: nearly all actives have a fitted effect of over 20% in size
Outline: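 Cell-based rPXR luciferase reporter assay, 2,000 cells per well, rested 5hr at 37 C before compound addition in DMSO, then 24 hr at 37 C. One-Glo reagent was added and luminescence read after 30 min at room temperature.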

[17] = qHTS assay to identify small molecule agonists of the progesterone receptor (PR) signaling pathway - cell viability counter screen (AID 1346799; calls by dose curve; further: nearly all actives have a fitted effect of over 45% in size)
Outline: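 Cytotoxicity measured by CellTiter-Glo luminescence (30 min, RT) in the same wells as the PR beta-lactamase agonist read. Those HEK293T cells had 16 h compound treatment at 37 C in 2% charcoal-stripped FBS medium.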

[18] = target: Nuclear receptor subfamily 1 group I member 2 (Homo sapiens) (UniProt O75469); assay: Human pregnane X receptor (PXR) small molecule agonists, qHTS assay (AID 1346982); further: nearly all actives have a fitted effect of over 35% in size; further: potency means the concentration at half of the fitted maximal effect
Outline: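 PXR-Luc HepG2 reporter cells (CYP3A4-driven luciferase) in 5% charcoal-stripped FBS medium, plated 5 h before compound addition, then treated 24 h at 37C. Luciferase read by ONE-Glo luminescence after 30 min at room temperature.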

[19] = target: Nuclear receptor subfamily 1 group I member 2 (Homo sapiens) (UniProt O75469); assay: CYP3A4 induction through human pregnane X receptor (PXR) by small molecules, qHTS assay (AID 1346984); further: nearly all actives have a fitted effect of over 40% in size; further: potency means the concentration at half of the fitted maximal effect
Outline: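 DPX-2 HepG2 cells carrying a PXR response element and CYP3A4-promoter luciferase construct, treated with compounds 24 hr at 37C. Then P450-Glo CYP3A4 Luciferin-IPA substrate (3uM final) for 3 hr at 37C, One-Glo added, luminescence read.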

[20] = target: Nuclear receptor subfamily 1 group I member 2 (Homo sapiens) (UniProt O75469); assay: Human pregnane X receptor (PXR) activation by small molecules, qHTS assay (AID 1346985); further: nearly all actives have a fitted effect of over 40% in size; further: potency means the concentration at half of the fitted maximal effect
Outline: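 DPX-2 cells (HepG2 co-transfected with a PXR response element and a CYP3A4-promoter luciferase construct) were seeded at 2,000 per well, rested 5 hr at 37C, then exposed to DMSO-dissolved compounds for 24 hr. Activation was read as luciferase luminescence.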

Sequence of Nuclear receptor subfamily 1 group I member 2 (Rattus norvegicus) (Q9R1A7 whole entry, looked up): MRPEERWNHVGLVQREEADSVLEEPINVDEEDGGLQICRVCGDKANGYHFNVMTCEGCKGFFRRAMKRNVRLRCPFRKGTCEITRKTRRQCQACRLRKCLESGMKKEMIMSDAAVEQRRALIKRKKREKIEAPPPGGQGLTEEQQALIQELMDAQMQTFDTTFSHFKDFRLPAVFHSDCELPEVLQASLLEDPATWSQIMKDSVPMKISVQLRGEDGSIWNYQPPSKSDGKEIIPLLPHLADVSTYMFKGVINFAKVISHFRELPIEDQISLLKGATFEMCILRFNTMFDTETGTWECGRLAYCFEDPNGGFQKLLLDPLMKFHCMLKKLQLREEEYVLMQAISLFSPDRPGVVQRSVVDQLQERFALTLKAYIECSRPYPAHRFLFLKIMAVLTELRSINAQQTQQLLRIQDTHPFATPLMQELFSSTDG
Sequence of Progesterone receptor (Homo sapiens) (P06401 whole entry, looked up): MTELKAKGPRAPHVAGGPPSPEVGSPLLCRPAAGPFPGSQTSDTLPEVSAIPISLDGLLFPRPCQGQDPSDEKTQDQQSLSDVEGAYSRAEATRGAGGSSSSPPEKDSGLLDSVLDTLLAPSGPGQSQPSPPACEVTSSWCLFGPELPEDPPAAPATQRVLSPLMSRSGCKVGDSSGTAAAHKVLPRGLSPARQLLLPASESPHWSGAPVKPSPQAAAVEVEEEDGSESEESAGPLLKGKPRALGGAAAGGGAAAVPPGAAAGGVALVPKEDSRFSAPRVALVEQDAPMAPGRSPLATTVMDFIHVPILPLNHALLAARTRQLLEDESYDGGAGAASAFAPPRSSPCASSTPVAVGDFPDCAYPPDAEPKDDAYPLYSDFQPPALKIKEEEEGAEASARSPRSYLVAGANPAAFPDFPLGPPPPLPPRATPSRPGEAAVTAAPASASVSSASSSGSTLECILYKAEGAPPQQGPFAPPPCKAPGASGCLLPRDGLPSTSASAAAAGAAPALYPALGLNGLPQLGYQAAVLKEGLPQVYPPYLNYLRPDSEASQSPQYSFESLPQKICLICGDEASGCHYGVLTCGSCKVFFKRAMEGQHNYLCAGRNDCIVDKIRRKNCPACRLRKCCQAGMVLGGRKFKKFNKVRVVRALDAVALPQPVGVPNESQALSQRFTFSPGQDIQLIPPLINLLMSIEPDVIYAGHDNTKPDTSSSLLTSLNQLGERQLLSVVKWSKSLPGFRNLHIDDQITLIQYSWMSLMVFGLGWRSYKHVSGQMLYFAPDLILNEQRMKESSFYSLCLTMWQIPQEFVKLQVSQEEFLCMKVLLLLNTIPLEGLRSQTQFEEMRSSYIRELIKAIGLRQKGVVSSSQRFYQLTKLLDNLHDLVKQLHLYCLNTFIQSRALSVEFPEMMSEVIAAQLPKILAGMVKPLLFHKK
Sequence of Nuclear receptor subfamily 1 group I member 2 (Homo sapiens) (O75469 whole entry, looked up): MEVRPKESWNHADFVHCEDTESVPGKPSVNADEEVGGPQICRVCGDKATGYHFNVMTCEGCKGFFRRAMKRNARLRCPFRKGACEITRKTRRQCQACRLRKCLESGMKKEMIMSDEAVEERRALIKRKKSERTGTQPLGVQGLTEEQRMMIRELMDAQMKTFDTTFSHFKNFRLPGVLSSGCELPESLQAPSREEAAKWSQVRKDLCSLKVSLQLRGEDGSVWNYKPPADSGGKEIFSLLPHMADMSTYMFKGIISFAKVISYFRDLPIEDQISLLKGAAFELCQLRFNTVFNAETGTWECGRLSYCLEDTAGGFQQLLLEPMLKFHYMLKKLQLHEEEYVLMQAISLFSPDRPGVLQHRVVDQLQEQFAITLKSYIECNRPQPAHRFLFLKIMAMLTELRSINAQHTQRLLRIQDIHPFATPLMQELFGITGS
Sequence of Thyrotropin receptor (Homo sapiens) (P16473 whole entry, looked up): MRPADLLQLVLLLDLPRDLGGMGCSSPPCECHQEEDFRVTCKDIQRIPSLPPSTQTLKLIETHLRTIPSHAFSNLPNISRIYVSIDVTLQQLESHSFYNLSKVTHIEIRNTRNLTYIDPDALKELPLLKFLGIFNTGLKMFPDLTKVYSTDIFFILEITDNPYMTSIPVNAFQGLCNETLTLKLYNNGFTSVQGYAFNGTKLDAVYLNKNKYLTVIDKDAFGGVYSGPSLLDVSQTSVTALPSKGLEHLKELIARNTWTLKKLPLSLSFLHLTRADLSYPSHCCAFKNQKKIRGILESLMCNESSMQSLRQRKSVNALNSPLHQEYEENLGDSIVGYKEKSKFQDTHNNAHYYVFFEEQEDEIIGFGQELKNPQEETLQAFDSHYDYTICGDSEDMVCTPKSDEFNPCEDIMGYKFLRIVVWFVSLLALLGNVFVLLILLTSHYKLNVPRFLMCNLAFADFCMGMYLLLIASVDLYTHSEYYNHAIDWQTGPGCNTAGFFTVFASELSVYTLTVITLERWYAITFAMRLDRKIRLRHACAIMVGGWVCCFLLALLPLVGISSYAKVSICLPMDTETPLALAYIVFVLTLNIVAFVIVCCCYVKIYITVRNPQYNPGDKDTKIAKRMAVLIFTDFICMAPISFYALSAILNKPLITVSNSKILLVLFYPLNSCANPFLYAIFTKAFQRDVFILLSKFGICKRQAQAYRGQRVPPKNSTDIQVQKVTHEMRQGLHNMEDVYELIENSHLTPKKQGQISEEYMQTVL
Sequence of Thyrotropin-releasing hormone receptor (Homo sapiens) (P34981 whole entry, looked up): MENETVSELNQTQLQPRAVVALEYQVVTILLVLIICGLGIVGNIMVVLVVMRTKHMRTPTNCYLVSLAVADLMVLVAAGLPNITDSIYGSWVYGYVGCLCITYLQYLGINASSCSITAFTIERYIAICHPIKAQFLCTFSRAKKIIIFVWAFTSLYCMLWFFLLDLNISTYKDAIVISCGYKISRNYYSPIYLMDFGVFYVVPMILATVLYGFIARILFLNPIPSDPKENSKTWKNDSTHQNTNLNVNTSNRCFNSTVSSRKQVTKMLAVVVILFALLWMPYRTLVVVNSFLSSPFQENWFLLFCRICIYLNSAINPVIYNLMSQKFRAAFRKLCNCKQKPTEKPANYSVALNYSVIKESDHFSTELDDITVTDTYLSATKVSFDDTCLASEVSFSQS

| Compound | outcome [1] | Potency [2] | Potency [3] | Potency [4] | Potency [5] | outcome [6] | outcome [7] | outcome [8] | outcome [9] | outcome [10] | Potency [11] | Potency [12] | Potency [13] | outcome [14] | Potency [15] | max activation [16] [%] | Potency [17] | Potency [18] | Potency [19] | Potency [20] |
| --- | --- | --- | --- | --- | --- | --- | --- | --- | --- | --- | --- | --- | --- | --- | --- | --- | --- | --- | --- | --- |
| COc1ccc(C2CNC(=O)C2)cc1OC1CCCC1 (stereo not drawn) | inactive | inactive | inactive | inactive | inactive | inactive | inactive | inactive | inactive | inactive | inactive | inactive | inactive | inactive | inactive | -2.12 |  |  |  |  |
| CC(=C(CCOC(=O)C(C)C)SSC(CCOC(=O)C(C)C)=C(C)N(C=O)Cc1cnc(C)nc1N)N(C=O)Cc1cnc(C)nc1N | inactive | inactive | inactive | inactive | inactive | inactive |  | inactive | inactive | inactive | inactive | inactive | inactive | inactive | inactive | -2.83 | inactive | inactive | inactive | inactive |
| CC/C=C\CC1=C(C)CCC1=O | inactive | inactive | inactive | inactive | inactive | inactive | inactive |  | inactive | inactive | inactive | inactive | inactive | inactive |  |  | inactive | 34.4 µM (active) |  |  |
| CC(C)(C)OC(=O)c1ccc(O)cc1 | inactive | inactive | inactive | 54.5 µM (active) | inactive |  | inactive | inactive | inactive | inactive | inactive | inactive | inactive | inactive | inactive |  |  | 27.3 µM (active) |  |  |
| O=C(CCN1CCN(CCO)CC1)N1c2ccccc2Sc2ccc(C(F)(F)F)cc21 | inactive | inactive | inactive | inactive | inactive | inactive | inactive | inactive | inactive | inactive | inactive | inactive | inactive | inactive | inactive | -2.18 |  |  | 10 µM (active) | 15.8 µM (active) |
| CCn1ccc(NS(=O)(=O)c2ccc(N)cc2)nc1=O | inactive | inactive | inactive | inactive | inactive | inactive |  | inactive |  |  |  | inactive | inactive | inactive | inactive |  | inactive | inactive |  |  |
| CCCN1C[C@H](CSC)C[C@@H]2c3cccc4[nH]cc(c34)C[C@H]21 | inactive | inactive | inactive | inactive | inactive | inactive | inactive |  | inactive | inactive | inactive | inactive | inactive | inactive | inactive |  | inactive | inactive |  |  |
| C=C(C)C(=O)OCCN(CC)CC | inactive | inactive | inactive | inactive | inactive | inactive |  | inactive | inactive | inactive | inactive | inactive | inactive | inactive | inactive |  | inactive | inactive |  |  |
